# Reference: PubChem BioAssay (NCI)
# The panel holds about 83,000 compounds, 20% with a hit somewhere; the sample as a whole holds those more often.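 Values shown are percent growth following 48 h exposure of cells in 96-well plates to a single concentration of compound; below 10 was considered active.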 Values without a mark were called inactive. Active and inactive are the calls of the source.
# Legend:
# Experiment in all cases: NCI-60 one-dose screen, 48 h (100 = growth as untreated, 0 = no growth, -100 = all killed)
# Conditions in all cases: 10 µM unless noted
# HCT-15 colon = tested on: HCT-15 colon
# HT29 colon = tested on: HT29 colon
# SNB-19 CNS = tested on: SNB-19 CNS
# U251 CNS = tested on: U251 CNS
# PC-3 prostate = tested on: PC-3 prostate
# SK-MEL-5 melanoma = tested on: SK-MEL-5 melanoma
# UACC-62 melanoma = tested on: UACC-62 melanoma
# LOX IMVI melanoma = tested on: LOX IMVI melanoma
# SK-MEL-28 melanoma = tested on: SK-MEL-28 melanoma
# SK-MEL-2 melanoma = tested on: SK-MEL-2 melanoma
# EKVX NSCLC = tested on: EKVX NSCLC
# SN12C renal = tested on: SN12C renal
# UO-31 renal = tested on: UO-31 renal
# TK-10 renal = tested on: TK-10 renal
# ACHN renal = tested on: ACHN renal
# CAKI-1 renal = tested on: CAKI-1 renal
# A498 renal = tested on: A498 renal
# CCRF-CEM leukemia = tested on: CCRF-CEM leukemia
# MOLT-4 leukemia = tested on: MOLT-4 leukemia
Structure (SMILES),growth (HCT-15 colon),growth (HT29 colon),growth (SNB-19 CNS),growth (U251 CNS),growth (PC-3 prostate),growth (SK-MEL-5 melanoma),growth (UACC-62 melanoma),growth (LOX IMVI melanoma),growth (SK-MEL-28 melanoma),growth (SK-MEL-2 melanoma),growth (EKVX NSCLC),growth (SN12C renal),growth (UO-31 renal),growth (TK-10 renal),growth (ACHN renal),growth (CAKI-1 renal),growth (A498 renal),growth (CCRF-CEM leukemia),growth (MOLT-4 leukemia)
Nc1cccc(-c2nc3sccn3c2-c2ccnc(NCCCNS(=O)(=O)c3ccc(C(F)(F)F)cc3)n2)c1,1.79% (active),14%,29.1%,19.8%,1.93% (active),-90.5% (active),-33.3% (active),-30.2% (active),11.2%,-21.7% (active),21.1%,12.8%,-8.25% (active),47.5%,6.33% (active),18.3%,11.2%,6.17% (active),-29.6% (active)
Nc1c(C(=O)Nc2cccc3c2OCCO3)sc2nc3c(cc12)CN(Cc1ccccc1)CC3,42.5%,35.3%,60.4%,56.9%,55.1%,60.8%,49.3%,53.2%,75.4%,56.2%,83.3%,87.2%,60.4%,96.8%,77.2%,55.3%,37.9%,36.3%,52.5%
COc1ccc(C2CC(=O)Nc3c2c(C)nn3-c2nc3ccccc3[nH]2)cc1 (stereo not given),99.6%,103%,113%,103%,38.7%,95.5%,104%,–,105%,100%,–,–,34.3%,116%,99.1%,101%,–,10.1%,-44.6% (active)
Nc1c(C(=O)Nc2ccccc2)sc2nc3c(cc12)CN(CCc1ccccc1)CC3,107%,104%,95.4%,91.3%,88.1%,92.9%,86.4%,87.5%,106%,105%,88.3%,89.4%,80.3%,113%,95.3%,86.9%,–,104%,104%
CC1=C(C)C(=O)OC([C@](C)(O)[C@]2(O)CC[C@@]3(O)[C@@H]4C[C@H]5O[C@]56CC=CC(=O)[C@]6(C)[C@H]4CC[C@]23COC(=O)c2ccc(C)o2)C1 (stereo not given in full),-86.2% (active),-73.6% (active),-85% (active),-85.2% (active),-35% (active),-80.6% (active),-83.3% (active),-95% (active),-86.1% (active),-63% (active),-46.9% (active),-61% (active),-96.6% (active),-89.8% (active),-95.7% (active),–,-78.3% (active),0.17% (active),4.89% (active)
C=C1CCC2C3(C)COC(c4ccccc4Br)OC3CCC2(C)C1C/C=C1/C(=O)OCC1OC(C)=O (stereo not given),-36.2% (active),-46.2% (active),102%,-95.9% (active),-17.1% (active),-57.1% (active),-18.4% (active),-92% (active),-52.9% (active),-37.4% (active),-3.86% (active),-43.7% (active),26%,-48.5% (active),-80.2% (active),-32.4% (active),–,–,-45.5% (active)
CCCCCCCCCCCCCCCCCCNC(=O)[C@H]1CSC(c2ccc(F)c(OC)c2)N1 (stereo not given in full),6.47% (active),-84.5% (active),-40.2% (active),-96.6% (active),34.1%,-94.8% (active),-97.2% (active),14.1%,-93.3% (active),-94.1% (active),-57.5% (active),-79.2% (active),45.5%,6.86% (active),30.3%,-76.8% (active),6.25% (active),-36.8% (active),-14.9% (active)
Brc1cccc(-c2cc(-c3ccc4c(c3)OCCO4)[nH]n2)c1,15.9% [25 µM],1.56% [25 µM] (active),34% [25 µM],22% [25 µM],26.3% [25 µM],10% [25 µM],36.8% [25 µM],34% [25 µM],59.7% [25 µM],35.8% [25 µM],20.3% [25 µM],33.7% [25 µM],35% [25 µM],59% [25 µM],41.4% [25 µM],25.7% [25 µM],7.77% [25 µM] (active),19.5% [25 µM],50.4% [25 µM]
CSc1nc2sc3c(c2c(=O)n1-c1ccc(C(C)C)cc1)CCC(=O)C3,-15.9% (active),11.4%,9.58% (active),-80% (active),-6.64% (active),–,-20.8% (active),-39.6% (active),28.7%,63.8%,23.1%,6.68% (active),-67.2% (active),7.34% (active),-19.9% (active),-9.77% (active),96.3%,-11.8% (active),-12.6% (active)
O=C(Nc1nc(-c2ccccc2)cc(-c2ccc(Cl)cc2)n1)c1ccncc1,104%,96.8%,90.3%,93%,91.4%,102%,86.9%,91.7%,115%,98.8%,82.3%,104%,70.8%,107%,97.4%,77.7%,71.5%,98.3%,93%
COc1ccc(S(=O)(=O)NCCNc2nccc(-c3c(-c4cccc(N)c4)nc4sccn34)n2)cc1,101%,93.5%,108%,104%,83.6%,98%,100%,98.4%,117%,108%,95.4%,–,83.2%,115%,95.3%,93.8%,91.6%,101%,99%
CC(C)C1=C[C@@]23CC[C@@H]4[C@](C)(CCC[C@@]4(C)C(=O)OCC#CCN4CCCC4)[C@H]2C[C@@H]1[C@H]1C(=O)OC(=O)[C@H]13,90.6%,90.7%,97.4%,100%,77.8%,91.3%,82.1%,89.1%,101%,97.1%,86.4%,93.2%,78.3%,101%,95.9%,83.6%,78.5%,85.7%,93.9%
CCOC(=O)c1cnc2cc(Cl)c(F)cc2c1Nc1cccc(NS(C)(=O)=O)c1,89.3%,122%,93.9%,106%,101%,98.3%,87.8%,91.2%,114%,113%,90.8%,–,73.3%,124%,93.5%,86.2%,78.9%,103%,99.9%
COc1cccc(-c2nc3sccn3c2-c2ccnc(NCCCNS(=O)(=O)c3ccccc3)c2)c1,27.6%,41.6%,68.7%,65.4%,15.9%,-29.8% (active),-27.7% (active),35.1%,66.8%,27.4%,42.7%,31.4%,9.36% (active),88.2%,26.9%,27.8%,57.9%,12.3%,14.1%
C(=N\Nc1ccccn1)/c1ccccn1,42.7%,19%,40.4%,13.4%,63.5%,-4.55% (active),2.66% (active),-11.6% (active),34.8%,48.9%,25.8%,36.5%,-10.7% (active),17.5%,14.1%,–,22.4%,0.917% (active),18.8%
O=C1/C(=C/c2ccc(Cl)c(Cl)c2)CN(C(=O)CCN2CCC(=NO)CC2)C/C1=C\c1ccc(Cl)c(Cl)c1,-88.3% (active),-85.9% (active),-96% (active),-93.4% (active),-71.2% (active),-93.7% (active),-92.3% (active),-90.6% (active),-92% (active),-86.9% (active),-85.1% (active),-97.3% (active),-95.7% (active),-88.9% (active),-98.4% (active),-92.1% (active),–,-28.2% (active),-21.7% (active)
CCOC(=O)c1cnc2ccc(OC)cc2c1Nc1cccc(S(=O)(=O)NC)c1,82.3%,112%,89%,71.6%,95.3%,–,103%,99.1%,85.9%,102%,104%,92.9%,93.6%,110%,91.5%,89.4%,95.9%,93%,99.2%
COc1cccc(-c2nc3sccn3c2-c2ccnc(NCCCNS(=O)(=O)c3ccc(Cl)cc3)c2)c1,37.8%,42.6%,69.4%,63.5%,26.2%,1.31% (active),6.77% (active),39.2%,69.6%,45.3%,47.8%,41.1%,11.9%,83.1%,36.3%,32.6%,38.7%,23.2%,21.6%
O=[N+]([O-])c1cccc(-c2nc3sccn3c2-c2ccnc(NCCCNS(=O)(=O)c3ccc(F)cc3)n2)c1,-3.76% (active),18.4%,29.3%,26.8%,-3.27% (active),-76.7% (active),-45% (active),-21.3% (active),-1.76% (active),-15.9% (active),18.3%,10.6%,-26.8% (active),44.6%,5.38% (active),9.79% (active),29.7%,1.95% (active),-18.2% (active)
CC1=CC(=O)CC(C)(C)[C@@]1(O)/C=C/[C@@H](C)O,89.4%,112%,97.7%,90.8%,101%,–,99.7%,93.7%,108%,112%,91.6%,105%,95.3%,108%,109%,97.2%,94.1%,104%,108%
